{"source": "PubChem BioAssay (NCI)", "note": "This is part of a sample that, as a whole, favours compounds with a hit. Of some 83,000 tested, about 20% had one in any assay.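 Percent growth is the endpoint: 0 to 100 indicates growth inhibition (40 means 60% inhibition), 0 means no net growth, and negative values indicate cell death.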 A number with no mark means an inactive call. Calls of active or inactive are those of the source. Rule for the calls: active = growth percent below 10; inactive = the rest.", "data": [{"test_system": "DU-145 prostate", "assay": "NCI-60 one-dose screen, 48 h (100 = growth as untreated, 0 = no growth, -100 = all killed)", "settings": "10 µM unless noted", "values": [{"molecule": "O=NN1CCCc2cccc(O)c21", "growth": "10.8%"}, {"molecule": "Fc1ccc2c(c1)c(-c1nc(-c3c[nH]c4ncccc34)cs1)cn2CCN1CCOCC1", "growth": "77%"}, {"molecule": "CC(=O)Nc1nc2c(s1)CC[C@@]1(C)C2=CC[C@H]2[C@@H]3CC[C@H](O)[C@@]3(C)CC[C@@H]21", "growth": "81.7%"}, {"molecule": "CN(C)CC(C(=O)Cc1ccccc1)c1ccccc1", "note": "(stereo unspecified)", "growth": "-10.7% (active)"}, {"molecule": "CCOC(=O)[C@@H](C)C[C@H](Cc1ccccc1)NC(=O)c1csc([C@@H](C[C@H](C(C)C)N(C)C(=O)[C@H](CCC(C)C)NC(=O)[C@H]2CCCCN2C)OC(C)=O)n1", "growth": "15.7%"}, {"molecule": "CCCCCCCCCCCCCCCCCC1OC[C@H](COC(=O)O[C@@H](C(=O)O[C@H]2C[C@@]3(O)[C@@H](OC(=O)c4ccccc4)[C@@H]4[C@]5(OC(C)=O)CO[C@@H]5C[C@H](O)[C@@]4(C)C(=O)[C@H](OC(C)=O)C(=C2C)C3(C)C)[C@@H](NC(=O)c2ccccc2)c2ccccc2)O1", "note": "(stereo partly specified)", "growth": "45.7%"}, {"molecule": "c1cnc2[nH]cc(-c3csc(-c4cn(CCCCN5CCCCC5)c5ccccc45)n3)c2c1", "growth": "107%"}, {"molecule": "C=C1C[C@](OC)([C@H](O)C(=O)N[C@@H](OC)[C@@H]2C[C@@H](O)C(C)(C)[C@@H](C[C@@H](COC)OC)O2)O[C@H](C)[C@@H]1C", "growth": "-49.9% (active)"}, {"molecule": "O=C(Nc1ccc(O)cc1)C(Cl)(Cl)Cl", "growth": "108%"}, {"molecule": "Cc1c(NS(=O)(=O)c2ccccc2)ccc([N+](=O)[O-])c1Cl", "growth": "94%"}, {"molecule": "CCCCN1CCCC[C@@H]1C(=O)N[C@H](C(=O)N(C)[C@H](C[C@@H](OC(C)=O)c1nc(C(=O)NC2CCC(C(=O)OC)CC2)cs1)C(C)C)C(C)C", "note": "(stereo partly specified)", "growth": "9.02% (active)"}, {"molecule": "Cn1cc(-c2csc(-c3cn(CCCCN4CCCCC4)c4ccc(F)cc34)n2)c2cccnc21", "growth": "-81% (active)"}, {"molecule": "CC1=C(CN)C2=C(C)C3(CC3)[C@@](C)(O)C(=O)C2=C1", "growth": "48.5%"}, {"molecule": "CC(=O)O[C@H]1C(=O)[C@@]2(C)[C@H]([C@H](OC(=O)c3ccccc3)[C@]3(O)C[C@H](OC(=O)[C@H](OC(=O)OC[C@H]4COC(C)(C)O4)[C@@H](NC(=O)c4ccccc4)c4ccccc4)C(C)=C1C3(C)C)[C@]1(OC(C)=O)CO[C@@H]1C[C@@H]2O", "growth": "5.18% (active)"}, {"molecule": "Cn1cc(-c2csc(-c3cn(CCN4CCOCC4)c4ccc(F)cc34)n2)c2cccnc21", "growth": "40.1%"}, {"molecule": "Brc1ccc2c(c1)c(-c1nc(-c3c[nH]c4ncccc34)cs1)cn2CCN1CCOCC1", "growth": "86.5%"}, {"molecule": "COC(=O)[C@@H](C)C[C@H](Cc1ccccc1)NC(=O)c1csc([C@@H](C[C@H](C(C)C)N(C)C(=O)[C@@H](NC(=O)[C@H]2CCCCN2C)C2CCCCC2)OC(C)=O)n1", "growth": "6.23% (active)"}, {"molecule": "CC(=O)OC1CCC2(C)C(CCC3C2CC(=O)C2(C)C3CC(Sc3ccc(N(CCCl)CCCl)cc3)C2C(C)=O)C1", "note": "(stereo unspecified)", "growth": "100%"}, {"molecule": "COc1ccc(S(=O)(=O)N(Cc2ccc3c(c2)C=CC(C)(C)O3)c2ccccc2)cc1OC", "growth": "96.6%"}, {"molecule": "CC[C@H](C)[C@H](NC(=O)[C@H]1CCCCN1C)C(=O)N(C)[C@H](CC(=O)c1nc(C(=O)N[C@@H](Cc2ccccc2)C[C@H](C)C(=O)O)cs1)C(C)C", "growth": "106%"}, {"molecule": "COC(=O)[C@@H](C)C[C@H](Cc1ccccc1)NC(=O)c1csc([C@@H](C[C@H](C(C)C)N(C)C(=O)[C@@H](NC(=O)C23CC(NC(C)=O)(C2)C3)C2CC2)OC(C)=O)n1", "growth": "61.6%"}, {"molecule": "O=C1CC2(CC3(Cl)C(Cl)=C(Cl)C2(Cl)C3(Cl)Cl)C(=O)O1", "note": "(stereo unspecified)", "growth": "101%"}, {"molecule": "C[n+]1c(/C=C/c2ccc(N(CCCl)CCCl)cc2)sc2ccccc21", "growth": "45.2%"}, {"molecule": "CC[C@H](C)[C@H](NC(=O)NC(C)(C)C)C(=O)N(C)[C@H](C[C@@H](OC(C)=O)c1nc(C(=O)N[C@@H](Cc2ccccc2)C[C@H](C)C(=O)OC)cs1)C(C)C", "growth": "1.97% (active)"}, {"molecule": "CCCCCCCC[N+](C)(CCCCCCCC)CCCCCCCC", "growth": "-100% (active)"}, {"molecule": "CC(=O)O[C@H]1C(=O)[C@@]2(C)[C@H]([C@H](OC(=O)c3ccccc3)[C@]3(O)C[C@H](OC(=O)[C@H](OC(=O)OC[C@@H]4COC(C)(C)O4)[C@@H](NC(=O)c4ccccc4)c4ccccc4)C(C)=C1C3(C)C)[C@]1(OC(C)=O)CO[C@@H]1C[C@@H]2O", "growth": "6.23% (active)"}]}]}
